Results as given in PubChem BioAssay (NCI).
The panel holds about 83,000 compounds, 20% with a hit somewhere; the sample as a whole holds those more often.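 Testing used 96-well plates and a 48-hour single-concentration exposure. Example: -40 means 40% of the starting cells died.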 Calls of active or inactive are those of the source. How the source made its calls: active means growth percent below 10; inactive means the rest.

These compounds were tested on HL-60(TB) leukemia (assay: NCI-60 one-dose screen, 48 h (100 = growth as untreated, 0 = no growth, -100 = all killed)). Conditions: 10 µM unless noted.

Row | Compound | growth
1 | CN(C)CCOc1nc2ccccc2c2c1-c1ccc(Cl)cc1C2=O | -27.2% (active)
2 | O=C(CCNCc1ccccc1)c1ccccc1 | 104% (inactive)
3 | Clc1ccc(Cc2nc3ccccc3s2)cc1 | 98.6% (inactive)
4 | O=C(NCCc1ccccn1)OCc1nc2nc(Cl)nc(N3CCOCC3)c2[nH]1 | -47.6% (active)
5 | COc1cc(-c2csc(NC(=O)Nc3ccc(C(F)(F)F)cc3)n2)cc(OC)c1OC | -13.8% (active)
6 | O=C(CC(=O)C(F)(F)C(F)(F)C(F)(F)F)c1cc2ccccc2o1 | 99.3% (inactive)
7 | COc1ccc(/C(C#N)=C/c2ccccc2OC)cc1 | -0.826% (active)
8 | CC(C)(C)[C@H](OCc1cn([C@H]2C[C@@H](O)[C@@H](CO)O2)c(=O)[nH]c1=O)c1ccc(C#Cc2ccccc2)cc1[N+](=O)[O-] | 70.4% (inactive)
9 | CN1CCN(C(=O)OCCOCCOC(=O)N2CCN(C)CC2)CC1 | 98.2% (inactive)
10 | c1ccc2cc(C[n+]3ccn(CCCCCCCCCCn4cc[n+](Cc5ccc6ccccc6c5)c4)c3)ccc2c1 | -67.8% (active)
11 | Nc1nc(N)c(NC(=O)CNc2ccc(C(=O)O)cc2)c(N)n1 | 107% (inactive)
12 | COc1ccc(/C=C(/c2ccccc2)[N+](=O)[O-])c(OC)c1 | 0.521% (active)
13 | O=C(Nc1cc(Cl)ccc1O)c1ccccc1Nc1ccnc(C(F)(F)F)c1 | -38.1% (active)
14 | CC1CCN(C(=O)CCCl)c2ccccc21 (stereo not given) | 112% (inactive)
15 | COc1c(C2CC(=O)Nc3c2c(C)nn3-c2nc3ccccc3[nH]2)cc2c(c1OC)OCO2 (stereo not given) | 20.7% (inactive)
16 | OC[C@H]1OC([S-])[C@H](O)[C@@H](O)[C@@H]1O.[Au+] (stereo not given in full) | 95.1% (inactive)
17 | O=C(O)Cn1ccc2ccccc21 | 104% (inactive)
18 | COC(=O)[C@@]1(C)CC[C@]2(C)CC[C@]3(C)C4=CC=C5C(=CC(=O)C(O)=C5C)[C@]4(C)[C@@H](O)C[C@@]3(C)[C@@H]2C1 | 49.6% (inactive)
19 | Cc1ccc(OCCCCCCNCCO)c(C)c1 | -3.98% (active)
20 | CCOc1ccc2c(c1)CC[C@@H]1[C@@H]2CC[C@]2(C)[C@@H](O)[C@@H](O)C[C@@H]12 | 97% (inactive)

Row | Compound | growth
21 | CCC1N=C(N)N=C(N)N1c1ccc(Cl)cc1 (stereo not given) | 75.4% (inactive)
22 | O=C1Nc2ccc(Cl)cc2[C@@](C#CC2CC2)(C(F)(F)F)O1 | 96.5% (inactive)
23 | FC(F)(F)c1ccc(-c2cnc(-n3cc(COCCN4CCCCC4)nn3)nc2NC2CCCCCC2)cc1 | -63.1% (active)
24 | COc1ccc(Nc2nc(NCCNc3ccnc4cc(Cl)ccc34)nc(N3CCOCC3)n2)cc1 | 22.8% (inactive)
25 | N#Cc1c(-c2ccc(Cl)cc2)nc(N=Nc2c(O)[nH]c3ccc(Cl)cc23)nc1N1CCOCC1 | 104% (inactive)
26 | COc1ccc(OC)c(-c2ccc(-c3ccccc3N)c3[nH]c4ccccc4c23)c1 | 93.4% (inactive)
27 | Nc1cccc(S(=O)(=O)c2cccc(N)c2)c1 | -10.6% (active)
28 | C1=C(c2ccccc2)c2ccccc2C1 | 95.1% (inactive)
29 | C=C1C(=O)O[C@H]2[C@H]1CC/C(CNC(=O)/C=C/c1cc(OC)c(OC)c(OC)c1)=C\CC[C@@]1(C)O[C@@H]21 | -33.3% (active)
30 | ClC1=NC(Cl)C(Cl)=N/C1=N\c1ncn[nH]1 (stereo not given) | -64.6% (active)
31 | O=C(Nc1ccc2c(c1)-c1ccccc1C2)C1CC(=O)N(c2ccc3c(c2)OCO3)C1 (stereo not given) | 112% [50 µM] (inactive)
32 | O=C(CCSc1nnc2n(Cc3ccccc3)c(=O)c3c4c(sc3n12)CCCC4)N1CCN(c2ccccc2)CC1 | 106% (inactive)
33 | NCC(=O)CCC(=O)O | 132% (inactive)
34 | CCOC(=O)C/C(=N\Nc1cc(=O)[nH]c2ccc(OC)cc12)C(=O)OCC | 94% (inactive)
35 | CC1=CC(=Nc2ccc(N(C)C)cc2)C=C(C)C1=O | 42.8% (inactive)
36 | CC1NC(C)c2ccc3ccccc3c2O1 (stereo not given) | 99.4% (inactive)
37 | CCCCC(=O)Nc1nc2ccc(SCCC)cc2s1 | 19.5% (inactive)
38 | Cc1nc2c(ccc3ccccc32)s1 | 84.2% (inactive)
39 | CCCCNc1ccc2c3c1cccc3c(=O)n1c3ccccc3nc21 | 63.4% (inactive)
40 | CCN(CC)CCOC(=O)c1cc(OCc2ccccc2)c(OCc2ccccc2)c(OCc2ccccc2)c1 | 59.6% (inactive)
